Experiment [1] can be described thus: qHTS assay to identify small molecule antagonists of the estrogen receptor alpha (ER-alpha) signaling pathway - cell viability counter screen (AID 743074; calls by dose curve;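 note: HEK293 cells carrying ER-alpha-UAS-bla reporter stimulated with 17beta-estradiol; nearly all actives have a fitted effect of over 45% in size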; note: potency is the fitted concentration of half-maximal effect). Background: Quantitative high-throughput screening tests each substance at several concentrations.
Experiment [2] is described as follows: qHTS assay to identify small molecule antagonists of the estrogen receptor alpha (ER-alpha) signaling pathway using the BG1 cell line - cell viability counter screen (AID 743081).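 Note: compound given together with 17beta-estradiol as the ER stimulus; series mostly up to about 70 µM; nearly all actives have a fitted effect of over 45% in size.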
The nature of experiment [3]: qHTS assay to identify small molecule that activate the aryl hydrocarbon receptor (AhR) signaling pathway - cell viability counter screen (AID 743086).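 Note: HepG2 liver cells carrying the AhR DRE luciferase reporter; series mostly up to about 70 µM; nearly all actives have a fitted effect of over 45% in size.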 An outline of the steps:
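Cytotoxicity counter screen: CellTiter-Fluor signal (30 min, 37 C) in 4000 HepG2 cells/well carrying the DRE-luciferase reporter, following 24 h compound exposure at 37 C.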

Experiment [4] is described as follows: qHTS assay to identify small molecule antagonists of the peroxisome proliferator-activated receptor gamma (PPARg) signaling pathway - cell viability counter screen (AID 743194). Note: nearly all actives have a fitted effect of over 55% in size. In a few lines:
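Viability was measured as CellTiter-Glo luminescence in GeneBLAzer PPARg UAS-bla HEK293H cells. These cells had been exposed 17 h at 37 C to compounds together with rosiglitazone at 50 nM final, with the beta-lactamase readout taken in the same wells.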

A short description of experiment [5]: qHTS assay for small molecule agonists of the antioxidant response element (ARE) signaling pathway (AID 743202; active = well fitted activation curve with a large enough effect in the signal ratio in the repeat runs, not every such curve was filed as active; inconclusive = weak or mixed curves, or effect the other way; inactive = no such curve, though single readings can be large or run the other way; the % refers to the signal ratio). In a few lines: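 An ARE-responsive beta-lactamase gene stably integrated in HepG2 cells serves as reporter. After 5 h plating and 16 h compound incubation at 37 C, fluorescence of the B/G FRET substrate was measured.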
Experiment [6] is described as follows: qHTS assay for small molecule agonists of the antioxidant response element (ARE) signaling pathway - cell viability counter screen (AID 743203; calls by dose curve; note: nearly all actives have a fitted effect of over 55% in size). An outline of the steps: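 HepG2 cells carrying ARE-driven beta-lactamase; 2,000 cells/well; 5 hrs plating; compound pinned from DMSO; 16 hrs 37C/5% CO2; CellTiter-Glo added; 30 min RT; luminescence.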
The nature of experiment [7]: qHTS assay for small molecule activators of the heat shock response signaling pathway - cell viability counter screen (AID 743209). Note: nearly all actives have a fitted effect of over 50% in size. In a few lines:
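Luminescence from CellTiter-Glo, added after the beta-lactamase FRET read, gave the viability signal. Cells were HSE-bla HeLa treated with DMSO-dissolved compounds for 5 h at 37 C following overnight plating.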

Experiment [8] is described as follows: qHTS assay to identify small molecule agonists of the peroxisome proliferator-activated receptor delta (PPARd) signaling pathway - cell viability counter screen (AID 743211). Note: nearly all actives have a fitted effect of over 55% in size. An outline of the steps:
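Read-out: CellTiter-Glo luminescence, 30 min RT, measured in the same wells as the beta-lactamase reporter. Cells: GeneBLAzer PPAR delta UAS-bla HEK293H, 3000 cells/well, compound exposure 17 h at 37C.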

A short description of experiment [9]: qHTS assay to identify small molecule antagonists of the thyroid receptor (TR) signaling pathway (AID 743065). Note: nearly all actives have a fitted effect of over 55% in size. Note: potency is the fitted concentration of half-maximal effect. In a few lines: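 Antagonism measured as loss of luciferase signal in GH3 cells stably carrying a TRE-luciferase reporter, co-treated with compound and T3 (1 nM final) for 23.5 h at 37 C. Viability was read in the same well by CellTiter-Fluor.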
The test system of experiment [10] is thyroid hormone receptor (rat, GH3 cells). The experiment is described as follows: qHTS assay to identify small molecule agonists of the thyroid receptor (TR) signaling pathway (AID 743066; calls by dose curve).
Another experiment addresses Aromatase (Homo sapiens) (UniProt P11511). The experiment is described as follows: qHTS assay to identify aromatase inhibitors (AID 743083). Note: nearly all actives have a fitted effect of over 55% in size. Note: potency is the fitted concentration of half-maximal effect.
Experiment [11] is described as follows: qHTS assay to identify aromatase inhibitors - cell viability counter screen (AID 743084).
For experiment [12], the target named is Aryl hydrocarbon receptor (Homo sapiens) (UniProt P35869). In words: qHTS assay to identify small molecule that activate the aryl hydrocarbon receptor (AhR) signaling pathway (AID 743085).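 For activation: HG2L7.5c1 human HepG2 liver cells with stably integrated DRE-driven firefly reporter; series mostly up to about 70 µM.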 Note: nearly all actives have a fitted effect of over 15% in size. Note: potency is the fitted concentration of half-maximal effect. An outline of the steps:
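Luminescence read-out: ONE-Glo reagent, 30 min at room temperature, in HG2L7.5c1 HepG2 reporter cells treated 24 h at 37C. Viability was measured beforehand by CellTiter-Fluor fluorescence after 30 min at 37C.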

In experiment [13] the target is Peroxisome proliferator-activated receptor gamma (Homo sapiens) (UniProt P37231). In words: qHTS assay to identify small molecule agonists of the peroxisome proliferator-activated receptor gamma (PPARg) signaling pathway (AID 743094; active = well fitted activation curve with a large enough effect in the signal ratio in the repeat runs, not every such curve was filed as active; inconclusive = weak or mixed curves, or effect the other way; inactive = no such curve, though single readings can be large or run the other way; the % refers to the signal ratio). An outline of the steps:
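Beta-lactamase FRET fluorescence was the read-out after a 1 h room-temperature substrate step, following 17 h compound treatment at 37C of HEK293H cells expressing a UAS-driven bla reporter responsive to PPARg.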

Experiment [14] is described as follows: qHTS assay for small molecule activators of the heat shock response signaling pathway (AID 743210; active = well fitted activation curve with a large enough effect in the signal ratio in the repeat runs, with a control signal flat, not every such curve was filed as active; inconclusive = weak or mixed curves; the % refers to the signal ratio;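 note: HeLa cells with beta-lactamase reporter driven by heat shock elements; series mostly up to about 63 µM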). An outline of the steps: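 In HSE-bla HeLa cells, 5 h compound incubation (37 C) precedes addition of LiveBLAzer B/G substrate; after 2.5 h at room temperature, fluorescence intensity indicates reporter induction.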
For experiment [15], the target named is Estrogen receptor (Homo sapiens) (UniProt P03372). The experiment is described as follows: qHTS assay to identify small molecule antagonists of the estrogen receptor alpha (ER-alpha) signaling pathway (AID 743069; active = well fitted curve in the direction sought with a large enough effect in the signal ratio in the repeat runs, not every such curve was filed as active; inconclusive = weak or mixed curves, or effect the other way; inactive = no such curve, though single readings can be large or run the other way; the % refers to the signal ratio; note: potency is the fitted concentration of half-maximal effect). An outline of the steps:
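Compound effects are measured against 17beta-estradiol stimulation in HEK293 cells with a UAS-controlled beta-lactamase reporter for ER-alpha. Exposure lasts 18 hr at 37C; LiveBLAzer B/G FRET substrate follows for 2 hr at room temperature.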

The target is the same in experiment [16]. The experiment is described as follows: qHTS assay to identify small molecule agonists of the estrogen receptor alpha (ER-alpha) signaling pathway (AID 743075; calls by dose curve).
For experiment [17] the target is unchanged. In words: qHTS assay to identify small molecule agonists of the estrogen receptor alpha (ER-alpha) signaling pathway using the BG1 cell line (AID 743079). Note: nearly all actives have a fitted effect of over 20% in size.
Experiment [18] is described as follows: qHTS assay to identify small molecule antagonists of the estrogen receptor alpha (ER-alpha) signaling pathway using the BG1 cell line (AID 743080; calls by dose curve;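 note: BG1 cells stimulated with 17beta-estradiol alongside compound; nearly all actives have a fitted effect of over 25% in size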; note: potency is the fitted concentration of half-maximal effect). In a few lines:
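Luciferase inhibition measured with ONE-Glo after 30 min at RT in BG1Luc4E2 cells given test compounds and 17beta-estradiol for 21.5 h at 37 C; CellTiter-Fluor viability read in the same wells beforehand.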

In experiment [19] the target is Peroxisome proliferator-activated receptor gamma (Homo sapiens) (UniProt P37231). In words: qHTS assay to identify small molecule antagonists of the peroxisome proliferator-activated receptor gamma (PPARg) signaling pathway (AID 743191; calls by dose curve; note: series mostly up to about 63 µM; nearly all actives have a fitted effect of over 30% in size). An outline of the steps: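 Beta-lactamase reporter under UAS control in HEK293H PPARg-bla cells; compound treatment 17 h at 37C. Read-out: fluorescence intensity after 1 h room-temperature incubation with LiveBLAzer B/G FRET substrate.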

Values joined by “and” are separate entries in the source; they are usually repeats but may differ in a detail not shown here. Identical values can stand only once. Where a structure was tested more than once in an assay, its records may differ in their call. Active and inactive are the calls of the source. Unless noted, calls come from the whole dose curve; as a rule, active = well fitted curve in the direction sought with a large enough effect in the repeat runs; inconclusive = weak or mixed curves; inactive = no such curve, though single readings can be large; an effect the other way counts as inactive or inconclusive.

Aryl hydrocarbon receptor (Homo sapiens), sequence (P35869 whole entry, looked up): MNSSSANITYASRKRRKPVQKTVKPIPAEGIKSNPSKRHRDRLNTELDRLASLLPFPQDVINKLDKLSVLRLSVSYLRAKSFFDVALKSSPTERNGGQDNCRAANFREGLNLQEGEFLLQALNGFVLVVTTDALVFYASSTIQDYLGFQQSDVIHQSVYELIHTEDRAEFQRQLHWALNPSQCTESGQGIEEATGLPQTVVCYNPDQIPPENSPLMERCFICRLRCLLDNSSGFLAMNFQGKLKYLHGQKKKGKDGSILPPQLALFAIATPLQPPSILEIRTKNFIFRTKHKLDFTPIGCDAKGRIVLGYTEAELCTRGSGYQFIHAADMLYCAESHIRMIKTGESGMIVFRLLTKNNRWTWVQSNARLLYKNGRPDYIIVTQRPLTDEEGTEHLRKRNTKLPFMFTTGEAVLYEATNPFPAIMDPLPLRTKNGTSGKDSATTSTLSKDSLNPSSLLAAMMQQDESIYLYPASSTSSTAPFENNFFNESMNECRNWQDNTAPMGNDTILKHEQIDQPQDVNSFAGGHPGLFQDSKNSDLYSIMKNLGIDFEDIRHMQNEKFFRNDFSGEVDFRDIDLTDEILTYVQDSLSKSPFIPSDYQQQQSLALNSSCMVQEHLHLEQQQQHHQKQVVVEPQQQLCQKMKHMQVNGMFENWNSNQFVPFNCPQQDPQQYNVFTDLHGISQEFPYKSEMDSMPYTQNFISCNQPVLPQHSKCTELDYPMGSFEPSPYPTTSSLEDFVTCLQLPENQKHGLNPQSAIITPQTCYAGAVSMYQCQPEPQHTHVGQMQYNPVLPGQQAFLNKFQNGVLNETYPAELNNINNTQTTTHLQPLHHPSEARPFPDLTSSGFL
Aromatase (Homo sapiens), sequence (P11511 whole entry, looked up): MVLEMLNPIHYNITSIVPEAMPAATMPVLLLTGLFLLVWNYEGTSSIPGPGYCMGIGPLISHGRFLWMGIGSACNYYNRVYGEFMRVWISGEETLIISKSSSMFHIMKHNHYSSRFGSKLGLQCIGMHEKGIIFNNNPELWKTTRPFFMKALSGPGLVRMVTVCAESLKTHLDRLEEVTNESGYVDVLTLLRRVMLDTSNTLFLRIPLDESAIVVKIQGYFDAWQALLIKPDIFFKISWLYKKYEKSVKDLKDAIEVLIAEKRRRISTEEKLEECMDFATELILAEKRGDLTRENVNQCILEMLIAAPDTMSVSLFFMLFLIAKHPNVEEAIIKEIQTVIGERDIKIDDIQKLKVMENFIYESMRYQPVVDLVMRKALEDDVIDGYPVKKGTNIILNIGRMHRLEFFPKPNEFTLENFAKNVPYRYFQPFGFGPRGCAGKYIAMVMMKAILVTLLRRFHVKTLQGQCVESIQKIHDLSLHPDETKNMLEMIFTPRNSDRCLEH
Peroxisome proliferator-activated receptor gamma (Homo sapiens), sequence (P37231 whole entry, looked up): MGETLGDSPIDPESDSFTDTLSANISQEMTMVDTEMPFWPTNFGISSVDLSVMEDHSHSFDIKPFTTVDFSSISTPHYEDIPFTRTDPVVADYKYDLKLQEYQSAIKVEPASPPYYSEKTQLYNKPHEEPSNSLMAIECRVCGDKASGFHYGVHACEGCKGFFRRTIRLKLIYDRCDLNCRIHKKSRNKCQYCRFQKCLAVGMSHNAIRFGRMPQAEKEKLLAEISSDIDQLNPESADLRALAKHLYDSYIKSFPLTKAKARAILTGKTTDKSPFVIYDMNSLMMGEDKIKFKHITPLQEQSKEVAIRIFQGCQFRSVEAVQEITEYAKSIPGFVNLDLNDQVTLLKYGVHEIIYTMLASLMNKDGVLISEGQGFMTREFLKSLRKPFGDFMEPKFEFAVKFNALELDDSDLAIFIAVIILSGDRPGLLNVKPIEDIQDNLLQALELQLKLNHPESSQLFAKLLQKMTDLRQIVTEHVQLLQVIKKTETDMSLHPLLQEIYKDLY
Estrogen receptor (Homo sapiens), sequence (P03372 whole entry, looked up): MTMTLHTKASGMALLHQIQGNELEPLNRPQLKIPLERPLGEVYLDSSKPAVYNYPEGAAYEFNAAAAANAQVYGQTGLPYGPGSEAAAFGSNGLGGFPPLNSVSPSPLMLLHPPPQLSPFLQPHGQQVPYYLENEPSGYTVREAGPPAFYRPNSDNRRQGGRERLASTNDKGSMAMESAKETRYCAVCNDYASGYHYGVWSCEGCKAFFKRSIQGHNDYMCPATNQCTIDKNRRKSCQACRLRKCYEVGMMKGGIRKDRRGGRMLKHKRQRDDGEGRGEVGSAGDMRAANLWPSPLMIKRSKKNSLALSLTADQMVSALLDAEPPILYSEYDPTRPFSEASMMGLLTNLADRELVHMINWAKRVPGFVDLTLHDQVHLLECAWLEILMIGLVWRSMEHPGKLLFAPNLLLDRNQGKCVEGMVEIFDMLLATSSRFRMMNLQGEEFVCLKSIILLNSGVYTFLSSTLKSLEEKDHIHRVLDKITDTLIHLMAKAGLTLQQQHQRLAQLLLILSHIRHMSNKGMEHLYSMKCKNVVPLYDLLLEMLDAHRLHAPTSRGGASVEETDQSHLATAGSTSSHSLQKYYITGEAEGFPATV

On to `COc1c2occc2cc2ccc(=O)oc12`, for which, in [1], the Potency result is “inactive and 1.74 µM (active)”. The Potency result in [2], in experiment [3] and in [5] was “inactive” throughout. The call in [4], in [6], in [7] and in [8] was inactive.

Turning to `Cc1ccc(O)cc1`, the Potency result (in experiment [9]; in [10]; in [1]; in experiment [2]; in the experiment with Aromatase (Homo sapiens); in experiment [11]) was “inactive” in each case. Besides, the Potency entry in experiment [12], in experiment [3] and in [5] was “inactive” throughout. Further, the molecule was classed as inactive in experiment [13], in experiment [4], in experiment [6], in experiment [7], in experiment [14] and in experiment [8].

For the molecule `CC(=O)OCC(COC(C)=O)OC(C)=O`, the Potency entry (in experiment [9]; in experiment [10]; in experiment [1]; in experiment [2]; with Aromatase (Homo sapiens); in [11]) was “inactive” throughout. In addition, the Potency result in [3] and in [5] was “inactive” throughout. Moreover, the Potency result in experiment [12] is “inactive and 67.7 µM (active)”. The outcome in [13], in experiment [4], in experiment [6], in experiment [7], in experiment [14] and in [8] was inactive.

Regarding `CCCCOC(=O)CC(CC(=O)OCCCC)(OC(C)=O)C(=O)OCCCC`, the Potency entry (in [10]; in [1]; in experiment [2]; in the experiment with Aromatase (Homo sapiens); in experiment [11]; in experiment [12]) was “inactive” in each case. Also, the Potency entry in [3] and in [5] was “inactive” in each case. For the same molecule, the call in experiment [13], in [4], in experiment [6], in experiment [7], in [14] and in experiment [8] was inactive.

With `O=C(O)C(=O)O`, the Potency entry (in [1]; in [2]; with Aromatase (Homo sapiens); in experiment [11]; in experiment [12]; in experiment [3]) was “inactive” each time. Besides, in experiment [5], the Potency entry is “inactive”. The outcome in [13], in experiment [4], in experiment [6], in experiment [7], in [14] and in [8] was inactive.

As to `Nc1ccc(S(=O)(=O)Nc2nccs2)cc1`, the Potency entry in experiment [15], in experiment [1], in [16], in experiment [17], in experiment [18] and in [2] was “inactive” each time. Further, the Potency result (in the experiment with Aromatase (Homo sapiens); in experiment [11]; in experiment [12]; in experiment [3]; in [5]) was “inactive” each time. Besides, the molecule was called inactive in experiment [13], in experiment [4], in experiment [6], in experiment [7], in [14] and in experiment [8].

On to `NC(=O)c1cnccn1`, for which the Potency entry in experiment [15], in experiment [1], in experiment [16], in [17], in [18] and in [2] was “inactive” each time. Further, the Potency result (with Aromatase (Homo sapiens); in experiment [11]; in experiment [12]; in experiment [3]; in experiment [5]) was “inactive” in each case. In addition, the molecule was classed as inactive in experiment [13], in experiment [4], in [6], in experiment [7], in experiment [14] and in experiment [8].

With `N=C(N)c1ccc(OCCCCCOc2ccc(C(=N)N)cc2)cc1`, the Potency is 26.6 µM (active) and 60.8 µM (active) and 58.4 µM (active) in [9]; 12 µM [inconclusive] (active) and 15.4 µM [inconclusive] (active) and 46.8 µM [inconclusive] (active) in experiment [15]; 11.9 µM (active) and 46.4 µM (active) in experiment [18]; 26.1 µM (active) in the experiment with Aromatase (Homo sapiens). Besides, the Potency entry in experiment [10], in experiment [1], in experiment [16], in [2], in [11] and in [3] was “inactive” throughout. Also, the outcome in [13], in [4], in experiment [6], in experiment [7], in experiment [14] and in [8] was inactive.

With `O=C1NC(=O)c2ccccc21`, the Potency result (in experiment [9]; in experiment [10]; in experiment [1]; in [2]; in the experiment with Aromatase (Homo sapiens); in experiment [11]) was “inactive” each time. Further, the Potency result in experiment [12], in experiment [3] and in experiment [5] was “inactive” each time. Also, the call in experiment [13], in experiment [4], in experiment [6], in [7], in experiment [14] and in experiment [8] was inactive.

As for `C/C=C/c1ccc(OC)cc1`, the Potency result (in experiment [9]; in experiment [10]; in experiment [1]; in experiment [2]; with Aromatase (Homo sapiens); in experiment [11]) was “inactive” in each case. In addition, the Potency entry in [12], in experiment [3] and in experiment [5] was “inactive” each time. The molecule was classed as inactive in [13], in experiment [4], in experiment [6], in experiment [7], in experiment [14] and in [8].

Take `Nc1ccc(C(=O)O)cc1`: the Potency entry in experiment [15], in experiment [1], in experiment [16], in experiment [17], in experiment [18] and in experiment [2] was “inactive” in each case. Further, the Potency entry (in the experiment with Aromatase (Homo sapiens); in experiment [11]; in experiment [12]; in [3]; in experiment [5]) was “inactive” in each case. The outcome in [13], in experiment [19], in experiment [4], in experiment [6], in experiment [7] and in [14] was inactive. The molecule was classed as inactive in [8].

As for `CCCN(CCC)S(=O)(=O)c1ccc(C(=O)O)cc1`, the Potency entry (in [9]; in [10]; in [1]; in experiment [2]; with Aromatase (Homo sapiens); in experiment [11]) was “inactive” in each case. For the same molecule, the Potency entry in experiment [12], in experiment [3] and in experiment [5] was “inactive” throughout. For the same molecule, the molecule was called inactive in experiment [13], in [19], in experiment [4], in experiment [6], in experiment [7] and in experiment [14]. In addition, in [8], the result was inactive.

The values above are taken from PubChem BioAssay (Tox21).
